Data published in the supplement of paper PMC10849652.
About 7,900 targets were measured; listed, in parts, are those with a hit and a random draw of the rest. About 0.6% of all pairs of compound and target were hits.

compound: c1cn2cc(-c3ccc4cn[nH]c4c3)nc(Nc3ccc(N4CCOCC4)cc3)c2n1 [entospletinib]; assay: log2 fold change, soluble protein after heating vs DMSO (PISA); higher = thermal stabilisation; K562 cells, 10 uM, 30 min; active = over 0.2 and 3.5 SD of the protein, either way, in both replicates (recomputed)
Outline: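 Quantification of soluble protein used TMTpro 16plex LC-MS/MS, with channel sums equalised. Samples were the supernatant after 21,000xg for 90 min of pooled aliquots from K562 cells (2×10^6 cells/mL) treated with 10 μM compound for 30 min, heated for 3 min over 48°C-58°C, and extracted in PBS with 0.5% NP-40 at 4°C. Values, from duplicates, describe thermal stability against control samples on a log2 fold-change scale.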

UniProt Q96PC5, sequence (Q96PC5 whole entry, looked up): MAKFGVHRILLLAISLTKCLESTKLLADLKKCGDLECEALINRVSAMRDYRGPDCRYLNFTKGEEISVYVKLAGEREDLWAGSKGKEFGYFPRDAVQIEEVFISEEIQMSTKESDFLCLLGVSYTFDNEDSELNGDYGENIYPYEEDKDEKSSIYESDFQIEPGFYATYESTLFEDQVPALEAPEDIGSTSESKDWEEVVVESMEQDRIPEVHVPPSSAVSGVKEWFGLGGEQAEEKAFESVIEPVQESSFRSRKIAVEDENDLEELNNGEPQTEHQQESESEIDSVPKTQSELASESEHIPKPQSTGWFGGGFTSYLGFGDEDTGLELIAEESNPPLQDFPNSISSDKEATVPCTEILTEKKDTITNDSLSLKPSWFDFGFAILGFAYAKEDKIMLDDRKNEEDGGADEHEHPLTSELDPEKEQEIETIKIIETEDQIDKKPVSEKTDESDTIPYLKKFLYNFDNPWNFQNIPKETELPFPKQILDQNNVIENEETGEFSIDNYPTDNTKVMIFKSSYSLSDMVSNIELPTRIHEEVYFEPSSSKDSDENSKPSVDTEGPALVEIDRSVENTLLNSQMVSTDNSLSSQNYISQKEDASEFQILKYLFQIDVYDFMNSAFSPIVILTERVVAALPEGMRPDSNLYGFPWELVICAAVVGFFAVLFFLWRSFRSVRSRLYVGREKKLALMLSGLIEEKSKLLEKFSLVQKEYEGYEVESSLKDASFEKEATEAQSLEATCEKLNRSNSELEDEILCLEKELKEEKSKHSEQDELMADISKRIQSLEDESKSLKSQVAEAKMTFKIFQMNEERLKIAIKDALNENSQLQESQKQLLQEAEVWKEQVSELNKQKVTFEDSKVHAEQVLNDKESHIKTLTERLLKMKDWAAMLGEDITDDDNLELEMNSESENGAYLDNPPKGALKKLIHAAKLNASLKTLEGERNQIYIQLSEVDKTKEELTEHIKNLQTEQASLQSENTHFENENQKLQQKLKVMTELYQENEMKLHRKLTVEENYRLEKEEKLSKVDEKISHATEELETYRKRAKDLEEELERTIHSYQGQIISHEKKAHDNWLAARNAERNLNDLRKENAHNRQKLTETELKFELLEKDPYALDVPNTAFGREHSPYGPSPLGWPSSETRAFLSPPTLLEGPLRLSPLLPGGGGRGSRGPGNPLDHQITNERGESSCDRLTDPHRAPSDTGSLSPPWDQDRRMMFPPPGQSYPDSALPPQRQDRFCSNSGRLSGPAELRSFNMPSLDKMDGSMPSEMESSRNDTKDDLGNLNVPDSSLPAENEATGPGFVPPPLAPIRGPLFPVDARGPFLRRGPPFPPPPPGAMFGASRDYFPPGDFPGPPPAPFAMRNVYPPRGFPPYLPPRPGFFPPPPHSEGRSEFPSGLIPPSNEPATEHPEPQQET
UniProt Q9NVH2, sequence (Q9NVH2 whole entry, looked up): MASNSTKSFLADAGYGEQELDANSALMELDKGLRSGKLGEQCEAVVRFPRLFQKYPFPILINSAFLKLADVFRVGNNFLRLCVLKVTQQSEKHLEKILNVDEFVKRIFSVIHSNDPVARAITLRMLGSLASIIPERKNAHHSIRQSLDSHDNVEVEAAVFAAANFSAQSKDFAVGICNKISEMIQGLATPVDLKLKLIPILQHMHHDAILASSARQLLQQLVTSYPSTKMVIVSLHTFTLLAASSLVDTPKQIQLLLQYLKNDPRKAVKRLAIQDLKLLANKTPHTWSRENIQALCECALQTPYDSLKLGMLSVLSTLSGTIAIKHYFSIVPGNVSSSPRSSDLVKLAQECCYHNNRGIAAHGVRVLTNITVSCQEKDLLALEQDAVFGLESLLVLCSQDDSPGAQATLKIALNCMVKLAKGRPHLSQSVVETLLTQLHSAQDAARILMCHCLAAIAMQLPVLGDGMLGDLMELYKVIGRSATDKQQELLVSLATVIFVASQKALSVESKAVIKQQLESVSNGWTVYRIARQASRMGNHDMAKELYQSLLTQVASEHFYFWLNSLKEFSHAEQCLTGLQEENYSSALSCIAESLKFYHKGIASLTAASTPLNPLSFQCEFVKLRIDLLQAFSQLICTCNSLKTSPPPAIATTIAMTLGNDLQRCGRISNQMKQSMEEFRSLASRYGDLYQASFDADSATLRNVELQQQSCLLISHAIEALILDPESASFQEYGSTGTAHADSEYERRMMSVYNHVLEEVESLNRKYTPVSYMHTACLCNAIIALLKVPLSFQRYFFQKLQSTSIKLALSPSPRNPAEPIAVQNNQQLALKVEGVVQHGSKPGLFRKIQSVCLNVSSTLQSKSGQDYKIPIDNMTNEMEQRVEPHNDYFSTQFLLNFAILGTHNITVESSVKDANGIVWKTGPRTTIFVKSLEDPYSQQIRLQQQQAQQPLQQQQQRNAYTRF
UniProt Q07820, sequence (Q07820 whole entry, looked up): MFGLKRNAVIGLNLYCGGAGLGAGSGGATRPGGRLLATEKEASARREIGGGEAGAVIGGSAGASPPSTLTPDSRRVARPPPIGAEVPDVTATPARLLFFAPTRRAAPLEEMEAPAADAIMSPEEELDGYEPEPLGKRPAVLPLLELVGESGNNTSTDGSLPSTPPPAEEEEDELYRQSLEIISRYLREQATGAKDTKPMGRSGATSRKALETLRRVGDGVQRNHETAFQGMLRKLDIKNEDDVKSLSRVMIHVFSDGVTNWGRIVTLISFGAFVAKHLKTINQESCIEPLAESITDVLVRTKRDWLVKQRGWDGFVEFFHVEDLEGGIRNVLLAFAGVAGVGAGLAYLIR
UniProt Q9Y6R4, sequence (Q9Y6R4 whole entry, looked up): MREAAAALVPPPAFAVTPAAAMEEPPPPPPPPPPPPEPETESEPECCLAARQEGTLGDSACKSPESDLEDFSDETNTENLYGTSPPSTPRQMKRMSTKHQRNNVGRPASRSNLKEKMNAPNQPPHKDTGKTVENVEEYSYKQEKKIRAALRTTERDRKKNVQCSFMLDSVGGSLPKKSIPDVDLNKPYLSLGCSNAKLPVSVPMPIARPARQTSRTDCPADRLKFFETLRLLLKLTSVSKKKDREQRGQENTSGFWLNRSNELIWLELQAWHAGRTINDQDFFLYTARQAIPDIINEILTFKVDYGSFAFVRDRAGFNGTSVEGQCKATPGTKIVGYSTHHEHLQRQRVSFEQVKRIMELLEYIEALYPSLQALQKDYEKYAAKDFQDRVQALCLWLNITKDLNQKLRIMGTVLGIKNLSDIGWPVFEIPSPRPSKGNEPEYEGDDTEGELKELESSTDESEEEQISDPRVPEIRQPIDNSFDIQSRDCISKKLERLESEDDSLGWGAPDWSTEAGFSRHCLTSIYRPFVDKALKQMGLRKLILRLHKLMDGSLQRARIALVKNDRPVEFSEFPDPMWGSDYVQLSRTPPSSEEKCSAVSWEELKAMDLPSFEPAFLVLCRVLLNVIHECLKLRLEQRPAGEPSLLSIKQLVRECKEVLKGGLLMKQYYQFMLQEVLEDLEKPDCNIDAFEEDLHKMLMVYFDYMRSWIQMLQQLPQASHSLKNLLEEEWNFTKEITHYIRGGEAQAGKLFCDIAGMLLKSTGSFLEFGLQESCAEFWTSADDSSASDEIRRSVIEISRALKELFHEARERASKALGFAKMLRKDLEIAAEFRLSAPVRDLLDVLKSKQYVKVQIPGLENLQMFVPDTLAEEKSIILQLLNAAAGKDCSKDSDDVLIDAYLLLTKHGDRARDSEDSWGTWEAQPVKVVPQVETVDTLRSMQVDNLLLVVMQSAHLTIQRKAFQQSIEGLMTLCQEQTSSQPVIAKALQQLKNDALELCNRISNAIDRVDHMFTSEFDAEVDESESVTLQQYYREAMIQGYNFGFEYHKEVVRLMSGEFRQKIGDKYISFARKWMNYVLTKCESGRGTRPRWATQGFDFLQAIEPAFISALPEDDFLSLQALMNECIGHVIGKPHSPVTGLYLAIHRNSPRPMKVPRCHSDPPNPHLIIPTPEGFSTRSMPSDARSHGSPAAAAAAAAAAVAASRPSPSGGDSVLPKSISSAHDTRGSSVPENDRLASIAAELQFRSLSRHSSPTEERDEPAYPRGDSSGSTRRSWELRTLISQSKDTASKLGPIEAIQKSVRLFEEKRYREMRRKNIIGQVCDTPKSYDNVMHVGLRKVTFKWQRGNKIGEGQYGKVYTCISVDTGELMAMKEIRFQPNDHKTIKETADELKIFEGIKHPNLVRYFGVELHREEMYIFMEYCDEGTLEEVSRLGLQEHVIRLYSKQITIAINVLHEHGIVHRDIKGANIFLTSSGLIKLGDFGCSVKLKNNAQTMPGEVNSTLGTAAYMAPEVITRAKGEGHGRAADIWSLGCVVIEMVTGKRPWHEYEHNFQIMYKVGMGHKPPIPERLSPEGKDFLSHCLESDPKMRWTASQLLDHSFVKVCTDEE
UniProt Q8TDD5, sequence (Q8TDD5 whole entry, looked up): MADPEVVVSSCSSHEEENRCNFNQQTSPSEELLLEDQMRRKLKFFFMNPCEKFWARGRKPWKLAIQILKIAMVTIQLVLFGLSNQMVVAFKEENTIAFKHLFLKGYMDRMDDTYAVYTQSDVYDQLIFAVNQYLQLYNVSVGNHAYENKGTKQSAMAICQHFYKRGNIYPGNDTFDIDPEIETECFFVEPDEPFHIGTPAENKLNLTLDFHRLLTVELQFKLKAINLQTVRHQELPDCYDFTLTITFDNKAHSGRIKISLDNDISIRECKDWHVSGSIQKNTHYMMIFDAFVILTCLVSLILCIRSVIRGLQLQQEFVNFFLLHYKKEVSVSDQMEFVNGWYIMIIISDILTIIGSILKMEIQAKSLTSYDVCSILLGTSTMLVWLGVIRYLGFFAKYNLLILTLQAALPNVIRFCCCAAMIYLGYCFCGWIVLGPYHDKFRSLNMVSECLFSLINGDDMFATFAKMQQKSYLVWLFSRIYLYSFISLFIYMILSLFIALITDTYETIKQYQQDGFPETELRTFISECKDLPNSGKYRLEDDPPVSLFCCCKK
UniProt O14880, sequence (O14880 whole entry, looked up): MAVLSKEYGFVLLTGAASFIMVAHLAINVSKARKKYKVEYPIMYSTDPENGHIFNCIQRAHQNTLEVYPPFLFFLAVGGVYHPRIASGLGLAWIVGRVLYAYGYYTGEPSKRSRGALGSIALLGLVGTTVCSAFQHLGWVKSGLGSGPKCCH

log2 fold change, inactive:
MCOLN3 (UniProt Q8TDD5) -0.194
MGST1 (UniProt P10620) 0.051
KIF2C (UniProt Q99661) -0.097
INPP1 (UniProt P49441) 0.017
MAP1LC3B2 (UniProt A6NCE7) -0.001
LMBRD1 (UniProt Q9NUN5) -0.03
MIA2 (UniProt Q96PC5) -0.012
MFF (UniProt Q9GZY8) -0.029
MDN1 (UniProt Q9NU22) -0.123
KDM5D isoform 3 (UniProt Q9BY66) -0.056
LMF2 (UniProt Q9BU23) -0.019
MFSD1 isoform 6 (UniProt Q9H3U5) 0.013
MAGEA9 (UniProt P43362) 0.083
MARCKS (UniProt P29966) 0.004
KEAP1 (UniProt Q14145) 0.101
LARP1 (UniProt Q6PKG0) 0.028
ITM2B (UniProt Q9Y287) -0.011
MCL1 (UniProt Q07820) 0.081
KDM3B (UniProt Q7LBC6) -0.027
IL10RB (UniProt Q08334) 0.027
MAP4 (UniProt P27816) -0.017
LPGAT1 (UniProt Q92604) -0.069
LMBRD2 (UniProt Q68DH5) 0.024
KLHL18 (UniProt O94889) -0.016
MAN2B2 (UniProt Q9Y2E5) 0.004
KIAA1324L (UniProt A8MWY0) 0.028
MICU2 (UniProt Q8IYU8) 0.019
MAP3K4 isoform 2 (UniProt Q9Y6R4) 0.02
KXD1 (UniProt Q9BQD3) 0.016
INTS7 (UniProt Q9NVH2) -0.005
LDAH isoform 2 (UniProt Q9H6V9) 0.016
MGST3 (UniProt O14880) 0.054
KNTC1 (UniProt P50748) 0
